Pf growth 96h – Primary qHTS for delayed death inhibitors of the malarial parasite plastid, 96 hour incubation; Potency, µM (titrated, usually from 28.7 µM), inactives show top-dose activity change, negative = inhibition, actives largely listed as inhibitors; 320,000 tested, 6.9% active; P. falciparum luciferase reporter growth, 96 h; further: potency means the concentration at half of the fitted maximal effect
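Readout is luminescence from an integrated firefly luciferase in P. falciparum. Red cells, 2% hematocrit and 0.05% parasitemia final, were cultured with compound through two parasite generations (96 hours) at 37 C, 5% CO2.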
Pf growth 48h – Primary qHTS for delayed death inhibitors of the malarial parasite plastid, 48 hour incubation | Potency, µM (doses to about 28.7 µM), for the others: at the highest dose activity change, negative = inhibition, most hits filed as inhibitors | 310,000 tested, 5.9% active | P. falciparum luciferase growth in erythrocytes, 48 h | AID 504832, 2011; further: potency means the concentration at half of the fitted maximal effect
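A one-generation exposure of luciferase-tagged malaria parasites in RPMI 1640/Albumax erythrocyte culture, 37 C and 5% CO2. Inhibition is inferred from decreased luminescence after adding detection reagent.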
LASV entry inh – qHTS for Inhibitors of binding or entry into cells for Lassa Virus; Lassa virus pseudotype entry inhibition, cell reporter; Potency, µM (top dose mostly 37.9 µM), for the others: top-dose activity change, negative = inhibition, usual class: inhibitors; 300,000 tested, 1.2% active; calls by dose curve; tested in HEK293 cells; further: potency means the concentration at half of the fitted maximal effect; nearly all actives have a fitted effect of over 50% in size
Marburg entry inh – qHTS for inhibitors of binding or entry into cells for Marburg Virus. AID 540276, 2011. Potency, µM (titrated, usually from 37.8 µM), for the others: top-dose activity change, negative = inhibition, most hits filed as inhibitors. 300,000 tested, 1.8% active. Marburg virus pseudotyped entry inhibition, cell reporter; calls by dose curve; tested in HEK293 cells; further: potency means the concentration at half of the fitted maximal effect
HCV inhibitor – qHTS Assay for Inhibitors of Hepatitis C Virus (HCV); Huh7.5.1 HCVcc-Cre infection, luciferase reporter, 44 h; Potency, µM (highest dose often 41.8 µM), for inactives: at the top dose activity change, negative = inhibition, actives largely listed as inhibitors; 340,000 tested, 3.4% active; further: potency means the concentration at half of the fitted maximal effect
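After 44 h co-culture of compound, cells and HCVcc-Cre (~0.5 moi), substrate is added for 15 min at room temperature and luciferase measured over 15 sec. Cells were seeded at 1,000/well and pre-cultured 4 h.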
HCMV antiviral – qHTS Assay for inhibitors of the human cytomegalovirus (HCMV). 410,000 tested, 4.5% active. AID 1259415, 2018. activity change, negative = inhibition, % at 57.5 µM. HFF cells, HCMV-luciferase reporter, 72 h; hits give low values; in the data active means activity change below about -60%; inconclusive means no clear call, values can overlap the other calls; inactive means above about -39%
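Compounds were evaluated in HFFs infected with an HCMV luciferase reporter virus (MOI 1 PFU/cell). Luciferase in lysates collected 72 h post infection served as the replication measure.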
Starred values were filed as active, the others as inactive; u = inconclusive; x = no result given; + = active, no number; ! = a repeat was not active; [ ] = dose if it differs, or a comment. A selection: hits, their analogues and other compounds. The true share with any hit is near 14%. Unless noted, the call rests on the fitted dose curve; in most records, active means well fitted inhibition curve with a large enough effect; inconclusive means small, poorly fitted or top-dose-only effect, or another doubt; inactive means no such curve, though single readings can be large or run the other way. On the % scale 0 is the no-effect control and ±100 the full control effect.

SMILES | Pf growth 96h | Pf growth 48h | LASV entry inh | Marburg entry inh | HCV inhibitor | HCMV antiviral
Cc1cccc(NC(=O)Cn2c(=O)nc(-c3ccccc3)c3ccccc32)c1C | x | x | u | x | x | 28
Cc1ccc(S(=O)(=O)N2CCN(C(=O)c3cc4c(C)nn(-c5ccccc5)c4s3)CC2)cc1 | u | x | -30% | u | -3% | -7
CCOC(=O)C1=CCN(S(=O)(=O)c2ccccc2F)C1c1ccc(F)cc1 (stereo not drawn) | x | x | x | x | x | -17
Cc1cccc(C)c1NC(=O)CN1CCN(C/C=C/c2ccccc2)CC1 | x | x | x | x | x | 19
COCCn1c(C2CCCCC2)nc2sc3ccccc3c(=O)c2c1=O | 0% | 1.5µM* | 1% | 5% | -20% | 15
CCN1CCN(C(=O)c2ccc3c(c2)N(Cc2ccc(C)cc2)CCS3)CC1 | u | u | x | x | -16% | -85*
O=C(CCN1C(=O)/C(=C/c2ccc(F)cc2)SC1=S)Nc1cc([N+](=O)[O-])ccc1O | u | 14% | x | x | -8% | -34
COc1ccc(Cc2nc3ccc(C(=O)N(C)CCCN4CCOCC4)cc3o2)cc1 | u | -15% | x | x | -16% | -39
c1ccc(-c2nnc3sc(-c4ccncc4)nn23)cc1 | x | -26% | 5% | -19% | -4% | -29
Fc1ccc(-n2ncc3c(Nc4ccc(Oc5ccc(Cl)cc5)cc4)ncnc32)cc1 | x | x | 1%[46.1 µM] | x | x | -6
CCOc1ccccc1NS(=O)(=O)c1ccc(-c2cnc(C3CC3)o2)cc1 | 17% | 0% | u | x | u | +
CCCn1c(=N)n(CC(=O)c2ccc(Cl)cc2)c2ccccc21 | u | u | u | u | 13µM* | -83*
CN1C2CCC1/C(=C/c1ccccn1)C(=O)/C2=C\c1ccccn1 | 0.47µM* | 0.66µM* | 2.3µM* | 1.3µM* | 3.5µM* | -101*
Cc1ccccc1NC(=O)C(=Cc1ccc(C(=O)O)cc1)C(=O)Nc1ccccc1C | u | 3.7µM* | u | u | u | -99*
COc1ccc(C)cc1NC(=O)Cn1c(=O)oc2ccccc21 | 8% | 0%[0.00184 µM] | 3%[46.1 µM] | -3%[46.1 µM] | 3% | 31
CN(C)c1nc(Nc2ccccc2)nc(N(C)C)n1 | 0% | 31% | 22% | 3.5µM* | u | 50
Cc1ccc(-c2cc(NC=O)c3ncc(-c4cnn(C)c4)n3c2)cc1 | x | x | x | x | x | -18
COc1ccccc1C(=O)Nc1ccc2c(c1)nc1n2CCN(Cc2ccccc2)C1 | u | u | u | u | u | -68*
C=CCn1c(SCC(=O)NC2CCCC2)nc2scc(-c3ccco3)c2c1=O | 5% | u | -4% | -1%[46.1 µM] | u | 12
NC(=O)c1cnc(Cc2c[nH]c3ccccc23)c(I)c1 | x | x | x | x | x | -15
O=C(CCc1ccc(Oc2cc([N+](=O)[O-])cc([N+](=O)[O-])c2)cc1)Nc1cccc(Cl)c1 | u | -18% | 8% | u | u | -36
CCC(C)Oc1ccc(C(=O)Nc2ccc(CN3CCOCC3)cc2)cc1 (stereo not drawn) | u | u | x | x | 25µM* | -80*
CC(C)(C)c1ccc(OCc2ccc(C(=O)N3CCOCC3)o2)cc1 | 19% | u | 7.9µM* | u | u | -71*
CC(C)(C)OC(=O)N1CCC(c2c(C(=O)NCCN3CCC(Cc4ccccc4)CC3)cnn2-c2cccc(Cl)c2)CC1 | x | x | u | x | x | -100*
COC(=O)CC=C[C@@H](C)[C@H](OC)c1ccccc1Br | x | x | u | 0.6µM*! | x | x
Cc1cc2nc(-c3ccc(SCC(=O)Nc4ccc5c(c4)OCCO5)nc3)[nH]c2cc1C | 2.9µM* | u | -16% | u | -19% | -68*
COC(=O)C1(C(=O)OC)C2CCCCC2N(S(=O)(=O)c2ccc(C)cc2)[C@@H]1CC(C)=O (stereo partly drawn) | x | x | x | x | x | -4

Assay outcomes: PubChem, National Center for Advancing Translational Sciences (NCATS)
